# The supplement of paper PMC7411054
# Experiments:
# Assay in all cases: lowest phenotypically active concentration; higher = less potent
# Conditions in all cases: treatment time: 24 h
# HepG2-GM130-SQSTM1 = test system: HepG2-GM130-SQSTM1
# Outline: (§1)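 Phenotypic activity depended on meeting both a deviation and a reproducibility criterion. The fifteen gene-edited A549, HepG2 and WPMY1 reporter lines were treated at 0.3, 1, 3 or 9 µM for 24 h, four wells each, then imaged live with features normalised to solvent control wells. Deviation required ≥3 of 4 wells past the 95th percentile of control Euclidean distances, and reproducibility a median replicate Pearson correlation above the 95th percentile of non-replicates.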
# HepG2-TP53BP1-CLTA = test system: HepG2-TP53BP1-CLTA
# Outline: as §1
# HepG2-TUBA1B-RELA = test system: HepG2-TUBA1B-RELA
# Outline: as §1
# WPMY1-ACTB-RAB5A = test system: WPMY1-ACTB-RAB5A
# Outline: as §1
# WPMY1-TUBA1B-RELA = test system: WPMY1-TUBA1B-RELA
# Outline: as §1
# WPMY1-CANX-COX4 = test system: WPMY1-CANX-COX4
# Outline: as §1
# WPMY1-TP53BP1-CLTA = test system: WPMY1-TP53BP1-CLTA
# Outline: as §1
# HepG2-CANX-COX4 = test system: HepG2-CANX-COX4
# Outline: as §1
SMILES,lowest phenotypically active concentration (HepG2-GM130-SQSTM1),lowest phenotypically active concentration (HepG2-TP53BP1-CLTA),lowest phenotypically active concentration (HepG2-TUBA1B-RELA),lowest phenotypically active concentration (WPMY1-ACTB-RAB5A),lowest phenotypically active concentration (WPMY1-TUBA1B-RELA),lowest phenotypically active concentration (WPMY1-CANX-COX4),lowest phenotypically active concentration (WPMY1-TP53BP1-CLTA),lowest phenotypically active concentration (HepG2-CANX-COX4)
O=C(CCCN1CCC(O)(c2ccc(Cl)cc2)CC1)c1ccc(F)cc1 [haloperidol],9 µM,9 µM,9 µM,,,,,
CC(CN(C)C)CN1c2ccccc2Sc2ccccc21.CC(CN(C)C)CN1c2ccccc2Sc2ccccc21 (stereo unspecified) [alimemazine],9 µM,9 µM,9 µM,9 µM,9 µM,,,
CN1CCC(CN2c3ccccc3Sc3ccccc32)C1 (stereo unspecified) [methdilazine],9 µM,9 µM,9 µM,9 µM,9 µM,9 µM,9 µM,
CC(=O)O[C@@H]1C[C@H]2C(C)(C)C(=O)C=C[C@]2(C)[C@H]2CC[C@@]3(C)[C@H](c4ccoc4)OC(=O)[C@H]4O[C@]43[C@@]21C [gedunin],9 µM,3 µM,9 µM,3 µM,,9 µM,,1 µM
Cc1cc2nc(NCCCO)n(CC(=O)c3cc(C(C)(C)C)c(O)c(C(C)(C)C)c3)c2cc1C,,,9 µM,,,,,
COc1ccc(Cl)cc1NC(=O)Nc1cc(C)nc2ccccc12,3 µM,3 µM,3 µM,,,,,1 µM
CC(=O)Nc1ccc(NC(=S)NC(=O)c2ccc(C(C)(C)C)cc2)cc1 [Tenovin-1],,9 µM,3 µM,≤ 0.3 µM,1 µM,9 µM,1 µM,3 µM
N#C/C(=C/c1ccc(-c2cc(Cl)ccc2Cl)o1)C(=O)Nc1cccc2ncccc12,,,,,,9 µM,,
CCCc1cc(C)n(C)c(=O)c1CN(C)C(=O)c1cc(-c2ccc(N3CCN(C(C)C)CC3)nc2)cc2c1cnn2C(C)C,3 µM,3 µM,,3 µM,9 µM,3 µM,9 µM,
CN1C(=O)/C(=C2/Nc3ccccc3/C2=N/O)c2ccc(Br)cc21,,,,1 µM,,9 µM,,3 µM
COCCCC/C(=N/OCCN)c1ccc(C(F)(F)F)cc1 [fluvoxamine],,9 µM,9 µM,9 µM,,,,
O[C@H](CNC[C@H](O)[C@@H]1CCc2cc(F)ccc2O1)[C@@H]1CCc2cc(F)ccc2O1 [nebivolol],,9 µM,3 µM,3 µM,3 µM,9 µM,9 µM,
Cc1c(O)cccc1C(=O)N[C@@H](CSc1ccccc1)[C@H](O)CN1C[C@H]2CCCC[C@H]2C[C@H]1C(=O)NC(C)(C)C [nelfinavir],9 µM,,9 µM,3 µM,9 µM,9 µM,,3 µM
NC(=O)C(c1ccccc1)(c1ccccc1)[C@@H]1CCN(CCc2ccc3c(c2)CCO3)C1 [darifenacin],9 µM,9 µM,,,,,9 µM,9 µM
Clc1ccc2c(c1)C(N1CCNCC1)=Nc1ccccc1O2 [amoxapine],9 µM,,3 µM,9 µM,9 µM,,,
O=C1Cc2cc(CCN3CCN(c4nsc5ccccc45)CC3)c(Cl)cc2N1 [ziprasidone],3 µM,9 µM,3 µM,,,,,
CC1=C(/C=C/C(C)=C\C=C\C(C)=C\C(=O)O)C(C)(C)CCC1 [tretinoin],9 µM,,,1 µM,3 µM,1 µM,1 µM,≤ 0.3 µM
CCN(CCO)CCCC(C)Nc1ccnc2cc(Cl)ccc12 (stereo unspecified) [hydroxychloroquine],9 µM,,9 µM,9 µM,9 µM,9 µM,,
CCSc1ccc2c(c1)N(CCCN1CCN(C)CC1)c1ccccc1S2 [thiethylperazine],9 µM,,9 µM,9 µM,9 µM,9 µM,9 µM,
